This is a sample that favours compounds with a hit; in the whole collection about 17% have one here.
TGFb inhibitor: blocks TGF-b signaling; HepG2 CAGA-GFP TGF-b/SMAD3 reporter, GFP fluorescence, 18 h; TGF-beta stimulated, 500 pg/mL final; 410,000 compounds, 1.2% hits; AID 588855; Potency, µM (top dose mostly 46.1 µM), without a hit: top-dose activity, negative = inhibition, most hits filed as inhibitors; also: % is scaled to controls: 0 for no effect and ±100 for the full control effect; nearly all actives have a fitted effect of over 65% in size
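HEPG2 CAGA-GFP reporter cells (1000/well, DMEM with 1% FBS) received compounds, then recombinant TGF-beta at 500 pg/mL final for 18 hours at 37 degrees C. Per-cell GFP summed per well was normalised to unstimulated and stimulated DMSO controls before curve fitting.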
ATXN viability: cell viability loss in ATXN counter-screen. S2 cells (HEK-293 line with an ATXN2-luciferase reporter) viability, CellTiter-Fluor protease fluorescence, 24 h. Potency, µM (highest dose often 56.7 µM), usual class: cytotoxic. 400,000 compounds, 0.49% hits. AID 651635; also: nearly all actives have a fitted effect of over 40% in size
TDP1 cell CPT: growth inhibition of DT40 Tdp1-/-;hTDP1 cells with camptothecin (screen for TDP1 inhibitors). Potency, µM (doses to about 46.2 µM), without a hit: at the top dose activity change, negative = growth inhibition, actives largely listed as inhibitors. 420,000 compounds, 12% hits. AID 686979. chicken DT40 Tdp1-/-;hTDP1 cells + 20 nM CPT, ATP luminescence, 48 h; also: % is scaled to controls: 0 for no effect and ±100 for the full control effect; nearly all actives have a fitted effect of over 55% in size
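Chicken DT40 Tdp1-/- cells complemented with human TDP1, 400 cells/well, exposed to compounds plus 20 nM camptothecin for at least 48 h at 37 C; viability read as ATP content by CellTiter-Glo luminescence.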
ATXN2 expr inh: reduces ATXN2 reporter expression in HEK-293 cells | HEK-293 ATXN2-luciferase reporter, luminescence, 24 h | Potency, µM (series often up to 57 µM), inactives show top-dose activity change, negative = inhibition, hits mostly inhibitors | 360,000 compounds, 0.72% hits; also: % is scaled to controls: 0 for no effect and ±100 for the full control effect; nearly all actives have a fitted effect of over 55% in size
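ATXN2-luciferase reporter cells (luciferase flanked by upstream and downstream ATXN2 gene portions) were treated 24 h at 37 °C with compounds at up to 57 uM. SteadyGlo luminescence gave expression; GF-AFC fluorescence gave viability.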
DT40 TDP1 no CPT: qHTS for Inhibitors of human tyrosyl-DNA phosphodiesterase 1 (TDP1): qHTS in cells in absence of CPT; DT40 Tdp1-/- hTDP1 cells, no CPT, ATP luminescence, 48 h; Potency, µM (series often up to 46.2 µM), inactives show at the top dose activity change, negative = growth inhibition, hits mostly inhibitors; 420,000 compounds, 15% hits; AID 686978, 2013; also: % is scaled to controls: 0 for no effect and ±100 for the full control effect; nearly all actives have a fitted effect of over 55% in size
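Compound effects on proliferation are scored in DT40 Tdp1-/-;hTDP1 cells in the absence of CPT. ATP levels (CellTiter-Glo luminescence) are recorded after a ≥48 hr, 37 °C incubation.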
HepG2 tox: kills HepG2 cells in TGF-b inhibitor counter-screen; AID 588856; HepG2 CAGA-GFP viability, ATP luminescence, 18 h; 410,000 compounds, 0.76% hits; Potency, µM (titrated, usually from 46.1 µM), without a hit: at the highest dose activity change, negative = cytotoxicity, actives largely listed as cytotoxic
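CellTiter-Glo luminescence gave cytotoxicity after 18 hours at 37 degrees C. The cells were HepG2 CAGA-GFP in 1% FBS DMEM, stimulated with 500 pg/mL TGF-beta after compound addition. %Activity was normalised to no-cell wells (complete cell-killing) and DMSO (no toxicity), and curves were fitted and classified.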
Starred values were filed as active, the others as inactive; i = inactive; ? = inconclusive; . = not tested or not shown; [ ] = dose if it differs, or a comment. Calls follow the shape of the dose curve; as a rule, active = well fitted curve in the direction sought with a large enough effect; inconclusive = small, poorly fitted or top-dose-only effect, or another doubt; inactive = no such curve, though single readings can be large; an effect the other way counts as inactive or inconclusive. Potency is read from the fitted curve at half-maximal effect.

SMILES | TGFb inhibitor | ATXN viability | TDP1 cell CPT | ATXN2 expr inh | DT40 TDP1 no CPT | HepG2 tox
COc1ccc(OC)c(NC(=O)c2cc3c(n(-c4ccc(Cl)cc4)c2=O)CC(C)(C)CC3=O)c1 | 8% | i | ? | 4% | -6% | 4%
COc1ccccc1OCC(=O)N1CCN(C(=O)COc2ccccc2OC)CC1 | 7% | i | 8% | -9% | 6% | 4%
Cc1ccc(CNc2c(C)c(C)nc3nncn23)cc1 | -12% | i | 4.1µM* | -22% | 1.2µM* | -33%
C[C@@H]1CN([C@@H](C)CO)C(=O)c2cccc(NS(C)(=O)=O)c2O[C@H]1CN(C)CC1CCCCC1 | 0% | i | -20% | -3% | 5% | -9%
COC(=O)c1ccc(C)c(NS(=O)(=O)c2ccc(C)c([N+](=O)[O-])c2)c1 | 0% | i | -24% | 12% | ? | -40%
CCOC(=O)[C@]12CCCC=C1N(Cc1ccco1)C(=O)[C@H](CC(=O)N1CCCC1)C2 | . | i | -6% | 9% | -8% | .
CCCCN(CC)S(=O)(=O)c1ccc(C(=O)Nc2nnc(-c3cccs3)o2)cc1 | -18% | ? | 15µM* | ? | 10µM* | 17%
CCOC(=O)c1ccccc1NC(=O)COC(=O)CC(C)(C)CC1=NS(=O)(=O)c2ccccc2N1 | ? | i | ? | ? | ? | -31%
Cc1cccnc1Nc1nc(-c2ccccn2)cs1 | ? | . | 0.13µM* | ? | 0.15µM* | -10%
COc1ccc(C(=O)Nc2cccc(C(=O)NCc3ccccc3)c2)cc1 | -15% | i | 21µM* | -13% | ? | -31%
CC(C)C(=O)N1CCC1(C)C(=O)Nc1ccc(-n2cncn2)cc1 (stereo unspecified) | -3% | i | -1% | 14% | -14% | -7%
NC(=O)CC(NC(=O)Cc1ccc(Cl)cc1)c1ccc(NC2CC3CCC2C3)c([N+](=O)[O-])c1 (stereo unspecified) | -9% | i | ? | ? | -29% | -8%
CC(C)(C)OC(=O)N1CCC(c2c(C(=O)N3CCN(c4ccccn4)CC3)cnn2-c2cccc(F)c2)CC1 | 0% | . | 18µM* | . | 16µM* | 5%
CCOC(=O)c1c(NC(=O)Cn2cnc3scc(-c4ccc(C)cc4)c3c2=O)sc(C)c1C | 1% | i | -25% | -4% | 0% | 17%
C/C(=N\NC(=O)C(C)Sc1ccccc1)c1ccc([N+](=O)[O-])cc1 (stereo unspecified) | -18% | i | ? | . | 4.1µM* | -9%
CCOC(=O)c1cc(OCc2csc(-c3ccccc3)n2)cc(C(=O)OCC)c1 | 3% | . | -27% | . | -27% | -4%
C=CCNc1nc(NCc2ccc(N(C)C)cc2)c2sc(-c3ccccc3)cc2n1 | ? | ? | 6.5µM* | -8% | 5.8µM* | 13µM*
COc1ccccc1-n1c(=O)[nH]c2c(C(N)=O)nc(-c3cccnc3)nc21 | 24% | i | ? | -20% | 21µM* | -3%
O=C(c1cccs1)N1C[C@H](n2cc(C3CC3)nn2)[C@@H](O)C[C@@H]1c1ccc(Cl)cc1 | 6% | i | -29% | 5% | ? | -13%
COc1ccc(C)cc1NC(=O)CN1CCN(S(=O)(=O)c2ccc(Br)cc2)CC1 | -13% | i | -10% | -1% | 3% | 13%
O=S(=O)(NCc1nc(-c2ccccc2)no1)c1ccc(F)cc1 | -13% | i | -14% | -7% | -6% | 1%
COc1ccc(-c2nnc3sc(-c4cccs4)nn23)cc1OC | 11% | i | 10µM* | 2% | 11µM* | -16%
O=C(NCC1CN(c2ccc(N3CCOCC3=O)cc2)C(=O)O1)c1ccc(Cl)s1 (stereo unspecified) | . | i | . | -20% | . | .
COc1ccccc1NC(=O)C1=C(C)Nc2nc(SCc3ccccc3F)nn2C1c1cccnc1 (stereo unspecified) | -2% | i | 15µM* | -11% | 10µM* | 2%
Cc1cccc(N2CC(C(=O)Nc3ccc(S(=O)(=O)N4CCCCC4)cc3)CC2=O)c1C (stereo unspecified) | 1% | i | ? | -9% | ? | 6%
SMILES | TGFb inhibitor | ATXN viability | TDP1 cell CPT | ATXN2 expr inh | DT40 TDP1 no CPT | HepG2 tox
CCCCOc1cccc(C(=O)N(Cc2ccccc2)C2CCS(=O)(=O)C2)c1 (stereo unspecified) | -22% | i | 13µM* | -8% | 15µM* | -9%
CC(NC(=O)CN1c2cccc3cccc(c23)S1(=O)=O)c1ccc(S(N)(=O)=O)cc1 (stereo unspecified) | -22% | i | -27% | 8% | ? | -12%
COc1ccc(NC(=O)Nc2nc3c(s2)CCCC3)cc1 | 0% | ? | ? | 51% | 23µM* | -7%
CCn1nc(C)cc1C(=O)NCC1CCC2(CCN(Cc3ccccc3F)CC2)O1 (stereo unspecified) | . | i | -12%[9.04 µM] | . | ? | .
COc1cc(-n2c(=O)c3ccccc3n(Cc3cccc(F)c3)c2=O)cc(OC)c1OC | -1% | i | -3% | . | 1% | -9%
Cc1ccc(C)c(Nc2c([N+](=O)[O-])c(=O)oc3ccccc23)c1 | ? | i | 23µM* | -19% | 10µM* | -7%
Cc1csc(NC(=O)CSc2nsc(SCC(=O)Nc3nc(C)cs3)c2C#N)n1 | -42% | i | 16µM* | 29% | 13µM* | -27%
C=CCNCc1cccn1-c1sc2c(c1C#N)CCCC2 | 0% | i | 21µM* | -13% | 21µM* | -33%
CC(C)(C)n1nc(Cc2cccc3ccccc23)c2c(N)ncnc21 | 14µM* | ? | . | -1% | . | -19%
COc1ccc(CCNC(=O)c2ccc3c(c2)N(Cc2ccccc2C)C(=O)c2ccccc2S3)cc1OC | -11% | . | 3.3µM* | . | 3.7µM* | -26%
COCCNC(=O)c1ccc(NC(=O)N2CCCCc3ccccc32)cc1 | -1% | i | -5% | 3% | -10% | -3%
Cc1ccc(C(=O)N[C@@H](C)CN2C3=NC[C@H](C(C)C)N3C[C@H]2Cc2ccc(O)cc2)cc1Br | ? | ? | 4.6µM* | ? | 5.8µM* | -35%
COc1ccc(/C=C(/NC(=O)/C=C/c2ccccc2)C(=O)NCCCCCC(=O)O)cc1 | -14% | i | 0% | 11% | 10% | -5%
CCCC(=O)N1CCC1(C)C(=O)Nc1ccc2c(c1)OCCO2 (stereo unspecified) | 1% | i | -5% | 3% | -24% | 9%
CN(CC(=O)Nc1ccc(F)cc1)C(=O)c1cn(-c2ccccc2)nc1-c1cccs1 | -28% | i | ? | -8% | ? | -27%

Assay outcomes from PubChem BioAssay.
